Test results: the supplement of paper PMC11060735
± gives the standard deviation of the averaged measurements. In all, about 1,800 compounds were measured (“GFP- (p16Ink4a-) cell count relative to negative-control wells”: median about 0.99, lowest 2% from about 0.5 on). The entries come from a sample that favours the lowest values as a whole.

These compounds were tested on mouse p16Ink4a+/- lung fibroblasts (INKBRITE, bleomycin-injured) (assay: GFP- (p16Ink4a-) cell count relative to negative-control wells (fold of vehicle); higher = more p16Ink4a- cells surviving). Settings: 1 µM; 3 days.

| SMILES | GFP- |
| --- | --- |
| Cc1ccc(F)c(NC(=O)Nc2ccc(-c3cccc4[nH]nc(N)c34)cc2)c1 [Linifanib] | 0.965 |
| O=C(NOCC(O)CO)c1cc(Br)c(F)c(F)c1Nc1ccc(I)cc1F (stereo not drawn) | 0.818 |
| CS(=O)(=O)OCCCCOS(C)(=O)=O [Busulfan] | 0.83 |
| CC(=O)O[C@]1(C(C)=O)CC[C@H]2[C@@H]3C=C(Cl)C4=CC(=O)[C@@H]5C[C@@H]5[C@]4(C)[C@H]3CC[C@@]21C [Cyproterone Acetate] | 1.14 |
| CC(C)C[C@H](NC(=O)[C@H](CCc1ccccc1)NC(=O)CN1CCOCC1)C(=O)N[C@@H](Cc1ccccc1)C(=O)N[C@@H](CC(C)C)C(=O)[C@@]1(C)CO1 [Carfilzomib] | 0.433 |
| CCOc1ccc(Cc2cc([C@@H]3O[C@H](CO)[C@@H](O)[C@H](O)[C@H]3O)ccc2Cl)cc1 [Dapagliflozin] | 1.12 |
| C/C(=N\NC(=S)N1CCC1)c1ccccn1 | 0.4 |
| O=C(O)C(O)Cc1ccc(O)c(O)c1 (stereo not drawn) [Sodium Danshensu] | 1.19 |
| C[C@@H](CN1CC(=O)NC(=O)C1)N1CC(=O)NC(=O)C1 [Dexrazoxane] | 0.899 |
| COCCO/C(O)=C1\C(C)=NC(C)=C(C(=O)OC(C)C)C1c1cccc([N+](=O)[O-])c1 (stereo not drawn) [Nimodipine] | 1.06 |
| COc1cc2nccc(Oc3ccc(NC(=O)C4(C(=O)Nc5ccc(F)cc5)CC4)cc3)c2cc1OC [Cabozantinib] | 0.824 |
| Cn1cc(-c2cnn3c(N)c(Br)c([C@@H]4CCCNC4)nc23)cn1 | 0.988 |
| CNCC[C@@H](Oc1ccccc1C)c1ccccc1 [Atomoxetine] | 1.04 |
| Cn1cnc(N)c2ncnc1-2 [3-Methyladenine] | 0.988 |
| C[C@@]1(C(=O)Nc2ccc(F)nc2)CCCN1c1nc(Nc2cc(C3CC3)[nH]n2)c2cccn2n1 | 0.776 |
| COc1cccc2c1C(=O)c1c(O)c3c(c(O)c1C2=O)C[C@@](O)(C(C)=O)C[C@@H]3O[C@H]1C[C@H](N)[C@H](O)[C@H](C)O1 [Daunorubicin] | 0.754 |
| COc1ccc(C(C)=O)c(O)c1 [Paeonol] | 1.18 |
| CC(=O)/N=c1/sc(S(N)(=O)=O)nn1C [Methazolamide] | 1.16 |
| Cc1c(C(=O)NN2CCCCC2)nn(-c2ccc(Cl)cc2Cl)c1-c1ccc(I)cc1 | 1.06 |
| CCn1cc(-c2ccnc3[nH]c(-c4cccc(CN(C)C)c4)cc23)c(-c2ccc(NC(=O)N(C)C)cc2)n1 | 0.658 ± 0.17 |
| COc1ccc(CCc2nc3cc(-c4c(C)noc4C)ccc3n2C[C@H](C)N2CCOCC2)cc1Cl | 0.854 ± 0.4 |
| Cc1ccccc1N1C(=O)c2cc(S(N)(=O)=O)c(Cl)cc2NC1C (stereo not drawn) [Metolazone] | 0.905 |
| COc1ccc(CNc2nc(N3CCC[C@H]3CO)ncc2C(=O)NCc2ncccn2)cc1Cl [Avanafil] | 1.06 |
| COc1cc2nc(N3CCN(C(=O)C4CCCO4)CC3)nc(N)c2cc1OC (stereo not drawn) [Terazosin] | 0.942 |

| SMILES | GFP- |
| --- | --- |
| CN1CC[C@@H](c2c(O)cc(O)c3c(=O)cc(-c4ccccc4Cl)oc23)[C@@H]1CO | 0.807 |
| CC(C)C[C@H](NC(=O)CNC(=O)c1cc(Cl)ccc1Cl)B(O)O [Ixazomib] | 0.394 |
| COCC(=O)NC/C=C/c1ccc2ncnc(Nc3ccc(Oc4ccc(C)nc4)c(C)c3)c2c1 | 1.06 |
| CCN1CCN(Cc2ccc(Nc3ncc(F)c(-c4cc(F)c5nc(C)n(C(C)C)c5c4)n3)nc2)CC1 | 0.983 |
| CN1CCC(NC(=O)c2cc(-c3c(O)cc(O)cc3Oc3ccc([N+](=O)[O-])cc3)on2)CC1 | 1.03 |
| C[C@@H]1O[C@@H](O[C@H]2[C@H](Oc3cc(O)c4c(c3)O[C@H](c3ccc(O)cc3)CC4=O)O[C@H](CO)[C@@H](O)[C@@H]2O)[C@H](O)[C@H](O)[C@H]1O [Naringin] | 1.1 |
| CC(=O)O[C@@]12CO[C@@H]1C[C@H](O)[C@@]1(C)C(=O)[C@H](O)C3=C(C)[C@@H](OC(=O)[C@H](O)[C@@H](NC(=O)OC(C)(C)C)c4ccccc4)C[C@@](O)([C@@H](OC(=O)c4ccccc4)[C@H]21)C3(C)C [Docetaxel] | 0.447 |
| COc1nc(C)cnc1NS(=O)(=O)c1cccnc1-c1ccc(-c2nnco2)cc1 [Zibotentan] | 1.19 |
| Cc1c(CN2CCN(C(=O)[C@H](C)O)CC2)sc2c(N3CCOCC3)nc(-c3cnc(N)nc3)nc12 | 0.612 |
| C=CC(=O)Nc1ccc2ncnc(Nc3cccc(Br)c3)c2c1 | 0.994 |
| C[C@]12CC[C@H](O)CC1=CCC1C2CC[C@]2(C)C(n3cnc4ccccc43)=CCC12 (stereo partly drawn) [Galeterone] | 1.11 |
| CCn1cc(C(=O)O)c(=O)c2ccc(C)nc21 [Nalidixic Acid] | 0.895 |
| Cc1cc(C)c2c(c1)[C@@H](N(Cc1cc(C(F)(F)F)cc(C(F)(F)F)c1)c1nnn(C)n1)CCCN2C[C@H]1CC[C@H](C(=O)O)CC1 [Evacetrapib] | 0.993 |
| CN1CCN(c2c(F)cc3c(=O)c(C(=O)O)cn4c3c2OCN4C)CC1 [Marbofloxacin] | 1.07 |
| O=C1C(Cl)=C(N2CCOCC2)C(=O)N1c1ccc(Cl)c(Cl)c1 | 1.05 |
| NC(=O)N/N=C/c1ccc([N+](=O)[O-])o1 [Nitrofural] | 0.939 |
| O=C1NC(=O)/C(=C/c2cccc(C(F)(F)F)c2)S1 | 0.979 ± 0.056 |
| O=C(NC(Cc1cc(O)nc2ccccc12)C(=O)O)c1ccc(Cl)cc1 (stereo not drawn) [Rebamipide] | 1.02 |
| CCOC(=O)[C@H]1O[C@@H]1C(=O)N[C@@H](CC(C)C)C(=O)NCCC(C)C [Aloxistatin] | 0.833 |
| O=c1cc(N2CCOCC2)oc2c1ccc1ccccc12 | 1.03 |
| C=C1C(=O)O[C@@H]2/C=C(\C)CC/C=C(\C)CC[C@@H]12 [Costunolide] | 1.1 |
| Cn1nc(C(C)(C)C)cc1C(=O)N[C@@H](Cc1cccc(Cl)c1)C(=O)NCC#N [Cathepsin Inhibitor 1] | 1.01 |
| COC(=O)Nc1nc2cc(C(=O)c3ccc(F)cc3)ccc2[nH]1 [Flubendazole] | 0.933 |
| CCN1CCC[C@H]1CNC(=O)c1cc(S(N)(=O)=O)ccc1OC [Levosulpiride] | 0.964 |
